# According to PubChem BioAssay AID1159580 (chemical genetic matrix, 2015):
# Values joined by “and” are separate entries in the source; they are usually repeats but may differ in a detail not shown here. Equal entries are not always repeated. Screen size: about 5,500 compounds; about 2,000 (36%) were called active. Roughly 18% stayed inconclusive and do not appear here. Some of the results follow. Values without a mark were called inactive. Rule as the data show it: active = normalized growth mostly below about 0.91 (no sharp cut-off); inconclusive = no clear call, values can overlap the other calls; inactive = mostly above about 0.92.
# Assay: chemical genetic growth profiling, strain panel (AID 1159580);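 also: tested at 20 µM; growth read once vehicle control cultures reached saturation at 30 °C; 1 = growth at the plate median or of vehicle wells; lower values mean less growth of the strain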
# Conditions: S. cerevisiae deletion strains, growth OD
smiles,measurement,setting,value
CC(C)=CCCC1(C)C=Cc2c(O)c3c(c(CC=C(C)C)c2O1)OC12C(=CC4CC1C(C)(C)OC2(C/C=C(/C)C(=O)O)C4O)C3=O (stereo unspecified),normalized growth,"locus YBR021W, strain FUR4, stronger effect = lower value",1.02
same,normalized growth,"locus YBR229C, strain ROT2, stronger effect = lower value",0.947
same,normalized growth,"locus YCL029C, strain bik1, stronger effect = lower value",0.946
same,normalized growth,"locus YDL035C, strain GPR1, stronger effect = lower value",0.953
same,normalized growth,"locus YDL074C, strain BRE1, stronger effect = lower value",1.03
same,normalized growth,"locus YDL101C, strain DUN1, stronger effect = lower value",0.944
same,normalized growth,"locus YDL134C, strain PPH21, stronger effect = lower value",0.949
same,normalized growth,"locus YDL185W, strain tfp1, stronger effect = lower value",0.955
same,normalized growth,"locus YDL192W, strain arf1, stronger effect = lower value",0.945
same,normalized growth,"locus YDR101C, strain arx1, stronger effect = lower value",0.929
same,normalized growth,"locus YDR162C, strain NBP2, stronger effect = lower value",0.862
same,normalized growth,"locus YDR318W, strain mcm21, stronger effect = lower value",0.931
same,normalized growth,"locus YDR388W, stronger effect = lower value",0.942
same,normalized growth,"locus YDR502C, strain sam2, stronger effect = lower value",0.917 (active)
same,normalized growth,"locus YER110C, stronger effect = lower value",0.952
same,normalized growth,"locus YER155C, strain BEM2, stronger effect = lower value",1.01
same,normalized growth,"locus YER167W, strain BCK2, stronger effect = lower value",0.995
same,normalized growth,"locus YGL078C, strain dbp3, stronger effect = lower value",0.967
same,normalized growth,"locus YGL086W, strain mad1, stronger effect = lower value",0.925 (active)
same,normalized growth,"locus YGL248W, strain PDE1, stronger effect = lower value",0.946
same,normalized growth,"locus YGR078C, strain PAC10, stronger effect = lower value",1.01
same,normalized growth,"locus YGR135W, strain pre9, stronger effect = lower value",1
same,normalized growth,"locus YGR252W, strain gcn5, stronger effect = lower value",1.06
same,normalized growth,"locus YHR030C, strain SLT2, stronger effect = lower value",0.983 and 0.976
same,normalized growth,"locus YHR079C, strain IRE1 (second series), stronger effect = lower value",0.944
same,normalized growth,"locus YHR079C, strain IRE1, stronger effect = lower value",0.971
same,normalized growth,"locus YHR094C, strain hxt1, stronger effect = lower value",0.958
same,normalized growth,"locus YHR129C, strain ARP1, stronger effect = lower value",0.955
same,normalized growth,"locus YHR200W, strain rpn10, stronger effect = lower value",0.938
same,normalized growth,"locus YIL066C, strain RNR3, stronger effect = lower value",0.924
same,normalized growth,"locus YIL073C, strain SPO22, stronger effect = lower value",1.06
same,normalized growth,"locus YIL125W, strain kgd1, stronger effect = lower value",0.936
same,normalized growth,"locus YIR030C, strain dcg1, stronger effect = lower value",0.966
same,normalized growth,"locus YJL095W, strain BCK1, stronger effect = lower value",0.938 and 0.988
same,normalized growth,"locus YJL134W, strain LCB3, stronger effect = lower value",0.976
same,normalized growth,"locus YJL168C, strain set2, stronger effect = lower value",0.99
same,normalized growth,"locus YJL187C, strain SWE1 (second series), stronger effect = lower value",0.929
same,normalized growth,"locus YJR043C, strain POL32, stronger effect = lower value",0.963
same,normalized growth,"locus YJR066W, strain TOR1, stronger effect = lower value",0.949
same,normalized growth,"locus YKL009W, strain mrt4, stronger effect = lower value",0.953
same,normalized growth,"locus YKL068W, stronger effect = lower value",0.98
same,normalized growth,"locus YKL085W, strain MDH1 (second series), stronger effect = lower value",0.962
same,normalized growth,"locus YKL085W, strain MDH1, stronger effect = lower value",0.962
same,normalized growth,"locus YKR001C, strain vps1, stronger effect = lower value",0.849 (active)
same,normalized growth,"locus YLR039C, strain RIC1, stronger effect = lower value",0.883
same,normalized growth,"locus YLR058C, strain SHM2, stronger effect = lower value",0.931
same,normalized growth,"locus YLR102C, strain apc9, stronger effect = lower value",0.966
same,normalized growth,"locus YLR113W, strain HOG1, stronger effect = lower value",0.911
same,normalized growth,"locus YLR268W, strain sec22, stronger effect = lower value",0.883 (active)
same,normalized growth,"locus YLR330W, strain CHS5, stronger effect = lower value",0.991
same,normalized growth,"locus YLR371W, strain rom2, stronger effect = lower value",0.964
same,normalized growth,"locus YLR418C, strain cdc73, stronger effect = lower value",0.787 (active)
same,normalized growth,"locus YML016C, strain PPZ1, stronger effect = lower value",0.963
same,normalized growth,"locus YML032C, strain rad52, stronger effect = lower value",0.945
same,normalized growth,"locus YML124C, strain tub3, stronger effect = lower value",0.952
same,normalized growth,"locus YMR078C, strain ctf18, stronger effect = lower value",0.967
same,normalized growth,"locus YMR223W, strain ubp8, stronger effect = lower value",0.956
same,normalized growth,"locus YMR263W, strain SAP30, stronger effect = lower value",0.971
same,normalized growth,"locus YMR307W, strain GAS1, stronger effect = lower value",1.03
same,normalized growth,"locus YNL067W, strain RPL9B, stronger effect = lower value",0.985
same,normalized growth,"locus YNL128W, strain TEP1, stronger effect = lower value",0.921
same,normalized growth,"locus YNL183C, strain NPR1, stronger effect = lower value",0.917
same,normalized growth,"locus YNL233W, strain BNI4, stronger effect = lower value",1.02
same,normalized growth,"locus YNL250W, strain rad50, stronger effect = lower value",0.951
same,normalized growth,"locus YNL271C, strain bni1, stronger effect = lower value",0.947
same,normalized growth,"locus YNL298W, strain CLA4, stronger effect = lower value",0.955
same,normalized growth,"locus YNL307C, strain MCK1, stronger effect = lower value",0.72 (active)
same,normalized growth,"locus YNL322C, strain KRE1, stronger effect = lower value",0.986
same,normalized growth,"locus YNR052C, strain pop2, stronger effect = lower value",0.961
same,normalized growth,"locus YOL012C, strain htz1",0.366
same,normalized growth,"locus YOL147C, strain pex11, stronger effect = lower value",0.97
same,normalized growth,"locus YOR061W, strain CKA2, stronger effect = lower value",0.924
same,normalized growth,"locus YOR069W, strain VPS5, stronger effect = lower value",0.979
same,normalized growth,"locus YOR136W, strain idh2, stronger effect = lower value",0.962
same,normalized growth,"locus YOR144C, strain elg1, stronger effect = lower value",0.966
same,normalized growth,"locus YOR184W, strain ser1, stronger effect = lower value",0.803 (active)
same,normalized growth,"locus YOR231W, strain MKK1, stronger effect = lower value",0.942
same,normalized growth,"locus YOR316C, strain cot1, stronger effect = lower value",0.956
same,normalized growth,"locus YPL055C, strain LGE1, stronger effect = lower value",0.949
same,normalized growth,"locus YPL241C, strain CIN2, stronger effect = lower value",0.98
same,normalized growth,"locus YPL256C, strain CLN2, stronger effect = lower value",0.955
same,normalized growth,"locus YPR119W, strain clb2, stronger effect = lower value",0.966
same,normalized growth,"locus YPR141C, strain kar3, stronger effect = lower value",0.954
same,normalized growth,"locus YPR163C, strain tif3, stronger effect = lower value",0.909 (active)
same,normalized growth,"locus YPR167C, strain met16, stronger effect = lower value",0.984
same,normalized growth,"strain wtn01, stronger effect = lower value",0.911
